Hits are enriched below; roughly 1.8% of the tested compounds scored in any of these assays.
A3G deaminase: APOBEC3G DNA deaminase inhibitors, primary screen, biochemical, fluorescence, single-stranded DNA substrate, uHTS; inhibition, % at 20 µM; recombinant A3G, ssDNA deamination FAM/TAMRA fluorescence; 0.28% of 330,000 active; AID 493012, 2011;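 active = inhibition of at least 40% at 20 µM, with no more than 30% in the related APOBEC3A deaminase screen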
NRP1-CendR mod: modulators of CendR peptide binding to NRP-1, primary screen, biochemical, fluorescence polarization, uHTS. AID 602438, 2012. 0.85% of 360,000 active. FAM-RPARPAR peptide binding to NRP-1. Neuropilin-1 (Homo sapiens), O14786. inhibition, % at 25 µM;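 active = inhibition or corrected inhibition above about 18%, plus a signal ratio from 0.5 to 1.5, limit read from the data, passing the limit was not always enough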
VLA-4 inh: inhibition in human VLA-4 binding assay, primary screen, VLA-4 allosteric modulator project, MLPCN library, flow cytometry, VLA-4 expressing cells; 0.2% of 330,000 active; Integrin alpha-4 (Homo sapiens), P13612; ligand binding flow cytometry; inhibition, % (about 7 µM as worked out from the volumes in the protocol); in the data active = inhibition above about 50%
A3A deaminase: APOBEC3A ssDNA deaminase inhibitors, primary screen, selectivity assay for APOBEC3G inhibitor project, biochemical, FAM/TAMRA oligo cleavage fluorescence | recombinant A3A, FAM/TAMRA ssDNA deamination fluorescence | inhibition, % at 20 µM | 0.41% of 330,000 active | AID 493011, 2011;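 active = at least 40% inhibition at 20 µM here, with at most 30% in a related deaminase screen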
MIN6 prolif: inducers of MIN6 beta-cell proliferation, primary screen, ATP luminescence, uHTS; MIN6 cells proliferation, ATPlite luminescence, 48 h; cells starved in 0.2% serum; 100% = growth in 10% serum; 0.29% of 330,000 active; proliferation, % at 10 µM;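 active = compounds whose signal lies at least 3.5 SD above the mean of all wells on their plate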
Of the large screens only hits and unclear results are named; the others gave an inactive call.

CC(C)(C)OC(=O)[C@H](Cc1ccccc1)NC(=O)c1nc[nH]c1C(=O)N1CCN(C(=O)OC(C)(C)C)CC1	NRP1-CendR mod 27
COc1ccc(CNc2nn3c(-c4cccc(C(=O)N(C)C)c4)cnc3s2)cc1	NRP1-CendR mod 29.9 (no result: A3G deaminase, VLA-4 inh, A3A deaminase, MIN6 prolif)
CC(C)CC1(C2CCCC2)NC(=O)NC1=O (centres undefined)	none (no result: A3G deaminase, VLA-4 inh, A3A deaminase, MIN6 prolif)
CSCCC(NS(=O)(=O)c1ccc(C)cc1)C(=O)NC1CCCCCC1 (centres undefined)	none
Cc1ccccc1C1=NC(c2ccc(F)cc2F)ON1 (centres undefined)	NRP1-CendR mod 22
COc1ccc(S(=O)(=O)Nc2c(O)ccc3ccccc23)cc1OC	none
Cn1c(=O)c2[nH]c(CCCCCc3nc4ccccc4[nH]3)nc2n(C)c1=O	none (no result: A3G deaminase, VLA-4 inh, A3A deaminase, MIN6 prolif)
CC(Sc1nnc(N)s1)C(=O)Nc1nccs1 (centres undefined)	none
Cc1c(NS(=O)(=O)c2cc(C(=O)OCC(=O)c3ccccc3F)ccc2Cl)c(=O)n(-c2ccccc2)n1C	none (no result: A3G deaminase, VLA-4 inh, A3A deaminase, MIN6 prolif)
O=C(NCc1ccc(F)cc1)N1CCN(C(=O)c2ccccc2)CC1	none
COC(=O)CCCC1=CC2=CC(=O)C(C)(OC(=O)c3cccs3)C(=O)C2=CN1CCc1ccccn1 (centres undefined)	none
O=C(N[C@@H](Cc1ccccc1)C(=O)OCc1ccccc1)c1nc[nH]c1C(=O)NC(c1ccccc1)c1ccccc1	NRP1-CendR mod 27 (no result: VLA-4 inh)
OCc1ccccc1OCCCOc1cccc2cccnc12	NRP1-CendR mod 33
O=C(COC(=O)c1cccnc1Cl)NC(=O)c1ccc(OC(F)F)cc1	none
CC(C)c1ccc(N(C(=O)c2snc(C(N)=O)c2N)C(C(=O)NC2CCCC2)c2ccncc2)cc1 (centres undefined)	none
CC(=O)N1CCCc2cc(S(=O)(=O)CCC(=O)Nc3cccc(C)c3C)ccc21	none
Cc1cc(C)c[n+](-c2[nH]c(=O)sc2/C=N/NC([S-])=Nc2ccccc2)c1	NRP1-CendR mod 46.9
Cc1ccc(C)c(-n2c(SCC(=O)N3CCC(C(=O)O)CC3)nnc2-c2cccc(Cl)c2)c1	NRP1-CendR mod 27
Cc1ccc(C(=O)NNC(=O)/C=C\C(=O)O)cc1	none
COc1cc(OC)c(N2CC(C(=O)NCCC3=CCCCC3)CC2=O)cc1Cl (centres undefined)	none
CCOc1ccc(-c2cc(C(=O)Nc3ccc4c(c3)OCCO4)c3ccccc3n2)cc1	NRP1-CendR mod 56
CSCCC(NS(=O)(=O)c1ccccc1F)C(=O)N1CCCCCCC1 (centres undefined)	NRP1-CendR mod 26.6
Nc1ccc2c(O)cc(S(=O)(=O)O)cc2c1	NRP1-CendR mod 27.8 (no result: A3G deaminase, VLA-4 inh, A3A deaminase, MIN6 prolif)
COc1cccc(C2CC(c3ccccc3Cl)n3ncnc3N2)c1 (centres undefined)	NRP1-CendR mod 30.1
Cc1ccc2nc(-c3cccs3)oc(=O)c2c1	none
C=CCC(=O)N1CCC(n2nccc2NC(=O)CCOc2ccccc2)CC1	NRP1-CendR mod 28
CC(=O)c1c(OC(=O)c2ccccc2)ccnc1C(F)(F)F	none
FC(F)(F)C1CC(c2cccs2)Nc2ncnn21 (centres undefined)	NRP1-CendR mod 29.9
O=C(NCc1ccccc1)C1=C[C@H](C2CCCCC2)C[C@H](OCc2ccc(CO)cc2)O1	NRP1-CendR mod 18
Cc1cc(-c2nc3cc(F)ccc3s2)ccc1N	none (no result: A3G deaminase, VLA-4 inh, A3A deaminase, MIN6 prolif)
CC(=O)C1=C(O)CC(c2ccccc2)CC1=NCCc1c(C)[nH]c2ccc(C)cc12 (centres undefined)	none
Cc1cccc(C)c1NC(=O)CN1CCN(C(=O)c2ccc(OCc3cn4ccccc4n3)cc2)CC1	NRP1-CendR mod 29.7
COc1cc2nc(-c3cccs3)oc(=O)c2cc1OC	NRP1-CendR mod 27
Cc1csc(=O)n1CC(=O)OCC(=O)Nc1ccc(C(N)=O)cc1	none
C=CCn1c(SCC(=O)Nc2ncc(Cc3ccc(Br)cc3)s2)nnc1-c1ccncc1	NRP1-CendR mod 23
